About 3,700 (7%) of roughly 53,000 sequences were called active.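 The calls were made as follows: active = gene knockdowns whose robust z-score for IL-1 alpha signal is at least 2 or at most -2, so actives lie on both sides; inactive = the rest.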 The sample as a whole holds a higher share of actives than the screen did.
assay: Components of the Cytosolic LPS Sensing Pathway: Gene Identification via Genome-wide siRNA Screen; settings: RAW264.7 macrophages, IL-1a HTRF, actives lie on both sides, screened at 100 nM (by protocol), cells primed 5 h with Pam3CSK4 first;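 also: robust z of the log signal after scaling to non-targeting control siRNA wells of the plate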
In short: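 RAW264.7 mouse macrophages reverse-transfected with single siRNAs (100 nM final) for 48h, primed with Pam3CSK4 for 5 hours, then transfected with LipidA for 24 hour. Supernatant IL-1a read by HTRF; values normalized to negative-control median, log-transformed robust z-scores.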

Sequence	z-score
GGGAACAAACCUUGAUUCUTT against Adam24	3.49 (active)
CCAUUUAUAUCAGGCAUCATT against Lrit1	-0.647 (inactive)
GGGUGAGAUAAUUGAAAAGTT against Slc12a6	0.607 (inactive)
GGUCAACUAGCAGAAACCATT against Adgrv1	-1.84 (inactive)
GGCCCGAAACAAGAAAUCCTT against Ikbke	0.957 (inactive)
GGACAGCUGGCUUCUAAAUTT against Lmntd1	0.137 (inactive)
CGCAGGACAUUUGGUUUUGTT against Ssxb2	2.88 (active)
GGUGGAUGCCUUGAAUAUGTT against 1700029P11Rik	-2.25 (active)
GCUUUCUUACCAAGAGUCATT against Vsig8	-2.89 (active)
GAACUCUCUCUUCAUCUGGTT against Cd300ld3	2.18 (active)
GGAAAAAGAUAGAACCAGATT against Larp1b	-0.177 (inactive)
GGAAAAUUCAGGAAGUUUGTT against Magi3	0.489 (inactive)
GCUUGGAAGACAUUGACCCTT against Brsk2	-0.996 (inactive)
GUCACUCUUUUUUAUGGAATT against Olfr485	-1.48 (inactive)
GGAACCGCUGAUGCUUAAGTT against Ctsl	-0.726 (inactive)
GGUGUCCAACAAGCUCAAGTT against F8a	-0.337 (inactive)
GGACAACAUUAUAGGAAAGTT against Neu3	2.36 (active)
GCUAAGAAACUGGUCUCAUTT against Reg4	-0.151 (inactive)
GCAAGAUCCGUACAUAGCATT against Wdr48	-1.43 (inactive)
GGUCAAAGAGUUCUGUGAATT against Ppp2r1a	-0.79 (inactive)
GGCUUGACCUGCGUCUUCATT against 1700001P01Rik	0.736 (inactive)
GGAGAAAAGAGUUUGCCCGTT against Wfdc12	-0.329 (inactive)
CCUUCGUAGCCUGUAUCAUTT against Myadm	-0.173 (inactive)

Sequence	z-score
GCCGGAAGAAACUCAUGCUTT against Mad2l1bp	-0.152 (inactive)
GCUCUUGGGAUGGACGAUATT against Hmgcs1	4.73 (active)
GCUUAUAAUGCCAUUACUUTT against Rad21	-0.548 (inactive)
GCCUUUACCCAAAUUAUCATT against Defb4	0.567 (inactive)
GGAGAGAGGACAACUUCUCTT against Mrm1	1.3 (inactive)
GGCUUUCAGAGUUAACAAATT against Ptpn4	-0.727 (inactive)
GCUGAUGUUAAAUUCGCAGTT against Serpinb3b	1.33 (inactive)
GCCCAUGUUUGUGAGGGUUTT against Fem1al	-0.0893 (inactive)
GGGAUGGAGGAGGAGCUUATT against Bad	0.86 (inactive)
CGCAGUCCUUGACAUUAAATT against Rab3a	0.0328 (inactive)
GGCAAUGUUUACAAGUUCCTT against Ralgps1	0.491 (inactive)
GGUUUUUGUCCCAUCUUGGTT against Zc3h12d	0.228 (inactive)
UCUUUGUGAUUUCGAAGCCTT against Slc17a9	2.31 (active)
GGCCUGGAUGAAUGAAAAGTT against Gins4	0.665 (inactive)
CGGACAAGAUAGUAUUCUUTT against Atp2b1	-1.06 (inactive)
ACAGGAGUCCAUAGCCGUCTT against Aspscr1	-1.47 (inactive)
GGUGAAGAGUGAUUUUAAUTT against Il10	1.03 (inactive)
GCUAUGCAAAUGGUGUCAATT against Fcnb	-0.147 (inactive)
GGCUGUGCUCCUUGUUAGUTT against Olfr1143	-0.083 (inactive)
CCAGCUAUGUGUAUAAACCTT against Ppid	-0.045 (inactive)
GGACCUUUUGUCUAUAAUGTT against Arl4c	0.759 (inactive)
GGGCCUUCACAAUGUCCUUTT against Brca1	2.68 (active)
GCUACAGAACCUGCUCUACTT against Thoc5	0.391 (inactive)

Sequence	z-score
CGACAGAGGAAGGUAUUGGTT against Gcsh	-2.95 (active)
GGAUAAUUCACAGUUCAAATT against Tlk1	1.14 (inactive)
GGUCCCAUUCAGUGUGUGUTT against Cdk10	2.98 (active)
GGCAUCCACACAGAACAAGTT against Zfp467	-0.287 (inactive)
GGCUUUCCUUCGGAAGAAUTT against Abca14	-1.15 (inactive)
GCGACUCCCACAUACUCAGTT against Muc19	-0.215 (inactive)
GGAAGUGGUGGCCAUCAAGTT against Stk25	1.08 (inactive)
CGGACGAUUCGUGUCAAUUTT against Ppie	0.619 (inactive)
GCAAGAAGGGACACAGUUUTT against Plk1	0.276 (inactive)
CCUGUGUUUCAGUUUGGUATT against Clptm1l	0.549 (inactive)
CCCUAUGCAAUAUCAAAAUTT against Hnrnpa1	1.22 (inactive)
GCACGUACUGUUCUAGAAGTT against Kcng4	1.48 (inactive)
AAUGCUCAGAAAGAAUAACTT against Sprr2e	-0.31 (inactive)
GGUAACUCUCCUUAGCCAGTT against Klk10	-0.0493 (inactive)
CCCUUGUCUAAAAUAUACATT against Zfp941	-0.387 (inactive)
GGGAGUGCCUGGGUUUGUATT against Dusp28	3.19 (active)
GGCAGUUUUGCAUGUGUGATT against Zfp654	-2.23 (active)
GGACUUCAUGGCUAGUUUCTT against B4galt4	-0.14 (inactive)
GGGACAGUACAGAGUGCUGTT against Hmx1	0.755 (inactive)
CGGACUCACAGAGCUAAGATT against Tnp2	1.56 (inactive)
GGAUGAUUCAUUCAGUGAUTT against Adcy9	0.918 (inactive)
GGACUUUGUGAAGGACUCUTT against Gatd1	-2.56 (active)
GCAGCCAAAUUCAUCCUCATT against Tspan33	-0.552 (inactive)

Reference: PubChem BioAssay AID1508600 (Functional Genomics Laboratory (NCATS/FGL), 2020)
